In PubChem BioAssay (EPA / NIEHS):
Active and inactive are the calls of the source. The calls were made as follows: active = hit-call score of the fitted dose curve at least 0.9, where 1 is the maximum; inactive = score below 0.9.

How the values were obtained:
[1] = read-out: TIMP metallopeptidase inhibitor 1 (TIMP1), TIMP1 (gene 7076); assay: BSK_hDFCGF_TIMP1: BioMAP Diversity Plus: hDFCGF Assay for TIMP metallopeptidase inhibitor 1 (TIMP1) Biomarker Activity (AID 2283062); conditions: primary human foreskin fibroblasts; actives raise or lower the signal
Summary of the method: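 Human skin fibroblasts (primary), hDFCGF system; compound exposure 24 h; TIMP-1 by ELISA; bidirectional fit vs DMSO negative control; overt cytotoxicity by SRB in parallel wells.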

[2] = read-out: Monokine induced gamma interferon (MIG), CXCL9 (gene 4283); assay: BSK_hDFCGF_MIG: BioMAP Diversity Plus: hDFCGF Assay for Monokine induced gamma interferon (MIG) Biomarker Activity (AID 2283063); conditions: primary human foreskin fibroblasts; actives raise or lower the signal
Summary of the method: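 Chemicals were added to primary human foreskin fibroblast cultures, which were sampled 24 h later. MIG levels were then quantified by ELISA and responses fitted in both directions relative to DMSO.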

[3] = read-out: Matrix Metallopeptidase 1 (MMP1), MMP1 (gene 4312); assay: BSK_hDFCGF_MMP1: BioMAP Diversity Plus: hDFCGF Assay for Matrix Metallopeptidase 1 (MMP1) Biomarker Activity (AID 2283064); conditions: primary human foreskin fibroblasts; actives raise or lower the signal
Summary of the method: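 Human foreskin fibroblasts exposed to chemical for 24 h; MMP1 detected by ELISA, with DMSO as baseline for bidirectional fitting.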

[4] = read-out: Plasminogen activator inhibitor-1 (PAI1), SERPINE1 (gene 5054); assay: BSK_hDFCGF_PAI1: BioMAP Diversity Plus: hDFCGF Assay for Plasminogen activator inhibitor-1 (PAI1) Biomarker Activity (AID 2283066); conditions: primary human foreskin fibroblasts; actives raise or lower the signal
Summary of the method: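 Fibroblasts from human foreskin were treated with test chemical. After 24 h, PAI-1 was measured by ELISA. Activity was fitted in both directions relative to DMSO.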

[5] = read-out: Intercellular Adhesion Molecule 1 (ICAM1), ICAM1 (gene 3383); assay: BSK_KF3CT_ICAM1: BioMAP Diversity Plus: KF3CT Assay for Intercellular Adhesion Molecule 1 (ICAM1) Biomarker Activity (AID 2283067); conditions: primary human keratinocytes with fibroblasts; actives raise or lower the signal
Summary of the method: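 ICAM-1 levels are measured by ELISA 24 h after dosing a primary human co-culture of keratinocytes and foreskin fibroblasts. Activity in either direction is fitted relative to DMSO vehicle.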

[6] = read-out: Interferon-gamma inducible Protein 10 (IP10), CXCL10 (gene 3627); assay: BSK_KF3CT_IP10: BioMAP Diversity Plus: KF3CT Assay for Interferon-gamma inducible Protein 10 (IP10) Biomarker Activity (AID 2283068); conditions: primary human keratinocytes with fibroblasts; actives raise or lower the signal
Summary of the method: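 In a primary skin co-culture of keratinocytes and fibroblasts, IP-10 is quantified by ELISA at 24 h after dosing. SRB staining of parallel wells monitors overt toxicity. Curves are fitted both directions against DMSO.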

[7] = BSK_KF3CT_SRB: Viability Assessment in the BioMAP Diversity Plus: KF3CT Assay (AID 2283069); conditions: primary human keratinocytes with fibroblasts;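 also: read 24 h after compound addition; fitted for both signal gain and loss against DMSO baseline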
Summary of the method: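 Overt cytotoxicity is assessed as total protein by sulforhodamine B staining in parallel human skin co-cultures at 24 h after dosing. DMSO serves as negative control and baseline.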

[8] = read-out: Interleukin-1 alpha (IL1a), IL1A (gene 3552); assay: BSK_KF3CT_IL1a: BioMAP Diversity Plus: KF3CT Assay for Interleukin-1 alpha (IL1a) Biomarker Activity (AID 2283070); conditions: primary human keratinocytes with fibroblasts; actives raise or lower the signal
Summary of the method: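 Readout is IL-1a level by ELISA, compared bidirectionally with DMSO as baseline. Cells: human keratinocytes co-cultured with foreskin fibroblasts, harvested 24 h post-dose.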

[9] = read-out: TIMP metallopeptidase inhibitor 2 (TIMP2), TIMP2 (gene 7077); assay: BSK_KF3CT_TIMP2: BioMAP Diversity Plus: KF3CT Assay for TIMP metallopeptidase inhibitor 2 (TIMP2) Biomarker Activity (AID 2283071); conditions: primary human keratinocytes with fibroblasts; actives raise or lower the signal
Summary of the method: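 Chemicals were dosed onto human skin primary co-cultures of keratinocytes and foreskin fibroblasts, and TIMP-2 was measured by ELISA after 24 hours. Activity in either direction was fitted relative to DMSO.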

[10] = read-out: Transforming growth factor beta 1 (TGFb1), TGFB1 (gene 7040); assay: BSK_KF3CT_TGFb1: BioMAP Diversity Plus: KF3CT Assay for Transforming growth factor beta 1 (TGFb1) Biomarker Activity (AID 2283072); conditions: primary human keratinocytes with fibroblasts; actives raise or lower the signal
Summary of the method: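 KF3CT co-culture (keratinocytes + fibroblasts), 24 h exposure → TGF-b1 ELISA → bidirectional fit, DMSO = baseline. Parallel SRB total-protein staining (0.1% SRB, 10% TCA fixation, 560 nm) for cytotoxicity.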

[11] = read-out: C-C motif chemokine 2 (Homo sapiens) (UniProt P13500); assay: BSK_KF3CT_MCP1: BioMAP Diversity Plus: KF3CT Assay for Monocyte Chemoattractant Protein 1 (MCP1/CCL2) Biomarker Activity (AID 2283073); conditions: primary human keratinocytes with fibroblasts; actives raise or lower the signal
Summary of the method: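 ELISA readout of MCP-1 after 24 h chemical dosing of a human skin primary co-culture of keratinocytes and foreskin fibroblasts. Activity was fitted in both directions against DMSO.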

[12] = read-out: Matrix Metallopeptidase 9 (MMP9), MMP9 (gene 4318); assay: BSK_KF3CT_MMP9: BioMAP Diversity Plus: KF3CT Assay for Matrix Metallopeptidase 9 (MMP9) Biomarker Activity (AID 2283074); conditions: primary human keratinocytes with fibroblasts; actives raise or lower the signal;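 as to AC50: MMP9 protein level quantified by ELISA in the co-culture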
Summary of the method: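 Values come from bidirectional fitting relative to DMSO of MMP-9 levels, which were measured by ELISA. Measurements were taken 24 h after chemical dosing of a keratinocyte and foreskin fibroblast co-culture.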

[13] = read-out: urokinase plasminogen activator (uPA), PLAU (gene 5328); assay: BSK_KF3CT_uPA: BioMAP Diversity Plus: KF3CT Assay for urokinase plasminogen activator (uPA) Biomarker Activity (AID 2283075); conditions: primary human keratinocytes with fibroblasts; actives raise or lower the signal
Summary of the method: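 Values derive from bidirectional fitting against DMSO controls. Keratinocyte/foreskin fibroblast co-cultures received chemical; 24 h later uPA was detected by ELISA, with SRB total-protein staining in parallel wells for overt cytotoxicity.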

[14] = read-out: CD40, CD40 (gene 958); assay: BSK_LPS_CD40: BioMAP Diversity Plus: LPS Assay for CD40 Biomarker Activity (AID 2283076); conditions: primary human HUVEC with PBMC; actives raise or lower the signal
Summary of the method: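 Cells were dosed, incubated 24 h, then assayed for CD40 by ELISA. Gain or loss of signal was analysed relative to DMSO controls. The culture paired human umbilical vein endothelium with peripheral blood mononuclear cells.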

[15] = read-out: E-selectin (Homo sapiens) (UniProt P16581); assay: BSK_LPS_Eselectin: BioMAP Diversity Plus: LPS Assay for Eselectin Biomarker Activity (AID 2283077); conditions: primary human HUVEC with PBMC; actives raise or lower the signal
Summary of the method: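 Primary human vascular co-culture (endothelium plus PBMC) was dosed with chemical, then E-selectin quantified by ELISA at 24 h. Endpoint values derive from bidirectional curve fitting relative to DMSO.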

[16] = BSK_LPS_SRB: Viability Assessment in the BioMAP Diversity Plus: LPS Assay (AID 2283079); conditions: primary human HUVEC with PBMC;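 also: total protein by sulforhodamine B absorbance as a cytotoxicity measure; measured one day after compound addition; fitted in both directions against DMSO so loss or gain of signal counts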
Summary of the method: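 Readout is SRB absorbance at 560 nm (0.1% stain, TCA-fixed parallel cultures) as a total-protein cytotoxicity measure. Cells: primary human umbilical vein endothelium plus peripheral blood mononuclear cells, 24 h after chemical exposure; DMSO served as baseline.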

[17] = read-out: Interleukin-1 alpha (IL1a), IL1A (gene 3552); assay: BSK_LPS_IL1a: BioMAP Diversity Plus: LPS Assay for Interleukin-1 alpha (IL1a) Biomarker Activity (AID 2283080); conditions: primary human HUVEC with PBMC; actives raise or lower the signal
Summary of the method: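 ELISA read-out of IL-1 alpha from a human primary vascular co-culture (endothelium plus PBMC) under LPS, sampled 24 hours post-dosing. Activity was fitted in both directions relative to DMSO controls.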

[18] = read-out: Monocyte Chemoattractant Protein-1 (MCP1), CCL2 (gene 6347); assay: BSK_LPS_MCP1: BioMAP Diversity Plus: LPS Assay for Monocyte Chemoattractant Protein-1 (MCP1) Biomarker Activity (AID 2283081); conditions: primary human HUVEC with PBMC; actives raise or lower the signal;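 as to AC50: co-culture stimulated with LPS; secreted MCP-1 protein quantified by ELISA in culture supernatant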
Summary of the method: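 Human endothelial–PBMC co-cultures were dosed with chemical, then LPS-driven MCP-1 levels were quantified by ELISA at 24 h. Activity in either direction was fitted versus DMSO negative control.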

Measured: AC50

Sequence of E-selectin (Homo sapiens) (P16581 whole entry, looked up): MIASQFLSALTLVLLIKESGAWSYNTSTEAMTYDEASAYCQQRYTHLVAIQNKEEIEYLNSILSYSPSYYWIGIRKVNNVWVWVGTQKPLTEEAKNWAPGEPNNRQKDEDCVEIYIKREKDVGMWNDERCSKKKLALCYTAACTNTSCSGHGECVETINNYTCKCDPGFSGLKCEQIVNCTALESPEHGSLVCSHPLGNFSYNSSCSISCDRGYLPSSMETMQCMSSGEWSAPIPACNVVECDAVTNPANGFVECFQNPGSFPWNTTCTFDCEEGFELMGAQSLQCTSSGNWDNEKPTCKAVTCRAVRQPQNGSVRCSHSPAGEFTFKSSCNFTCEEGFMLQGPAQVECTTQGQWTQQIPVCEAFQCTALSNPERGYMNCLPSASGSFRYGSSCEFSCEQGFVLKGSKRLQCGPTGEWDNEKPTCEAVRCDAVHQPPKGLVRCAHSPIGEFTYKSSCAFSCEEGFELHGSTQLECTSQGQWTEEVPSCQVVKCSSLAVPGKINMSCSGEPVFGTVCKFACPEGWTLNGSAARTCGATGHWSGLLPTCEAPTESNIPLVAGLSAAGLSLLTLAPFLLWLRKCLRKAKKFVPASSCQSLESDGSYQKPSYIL

O=C(O)c1ccc([N+](=O)[O-])cc1
inactive: all assays above

O=C(O)c1cn(C2CC2)c2cc(N3CCNCC3)c(F)cc2c1=O
inactive: all assays above

CC(=O)[C@H]1CC[C@H]2[C@@H]3CC=C4C[C@@H](O)CC[C@]4(C)[C@H]3CC[C@]12C
not listed: [10]
inactive: all other assays above

CC1COc2ccccc2N1C(=O)C(Cl)Cl (stereo unspecified)
active: [3] 20 µM | [4] 0.0533 µM | [8] 0.629 µM | [12] 13.7 µM | [13] 0.0271 µM | [14] 10.9 µM | [15] 20 µM | [16] 7.42 µM | [17] 13.2 µM | [18] 5.75 µM
inactive: [1] | [2] | [5] | [7] | [9] | [10] | [11]

COC(=O)c1ccc(C)cc1
inactive: all assays above

Cc1ccc(O)c(C(C)(C)C)c1
active: [1] 27.6 µM | [2] 36.7 µM | [3] 33.4 µM | [4] 30.7 µM | [5] 34.3 µM | [6] 37.5 µM | [7] 35.2 µM | [8] 28.9 µM | [9] 24.9 µM | [10] 20 µM | [11] 36.6 µM | [12] 30.9 µM | [13] 36.6 µM | [14] 30.4 µM | [15] 30.4 µM | [16] 31 µM | [17] 36.2 µM | [18] 33 µM
